Assay outcomes as filed in PubChem BioAssay.
Hits are enriched below; roughly 19% of the tested compounds scored in any of these assays.
TDP1 cell CPT = DT40-hTDP1 cell growth loss with CPT. 420,000 compounds, 12% hits. chicken DT40 Tdp1-/-;hTDP1 cells + 20 nM CPT, ATP luminescence, 48 h. Potency, µM (series often up to 46.2 µM), without a hit: at the top dose activity change, negative = growth inhibition, usual class: inhibitors; note: potency is the fitted concentration of half-maximal effect; nearly all actives have a fitted effect of over 55% in size
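Chicken DT40 Tdp1-/- cells stably complemented with human TDP1 were seeded at 400 cells/well in medium containing 20 nM camptothecin, exposed to pin-transferred compounds, and grown at 37 °C for at least 48 hr. Viability was read as ATP luminescence.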
HT1080 IDH1KD tx = HT-1080 IDH1 knockdown cell toxicity (counter line) | HT-1080 IDH1 knockdown viability, ATP luminescence, 48 h | Potency, µM (doses to about 46.1 µM), without a hit: at the highest dose activity, negative = toxicity, usual class: cytotoxic | 360,000 compounds, 2% hits | AID 686971;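 note: potency is the fitted concentration of half-maximal effect; 0% = DMSO wells and -100% = cell-free medium wells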
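CellTiter-Glo luminescence after 48 h compound exposure at 37 degrees C of IDH1-knockdown HT-1080 cells in 5% FBS RPMI. %Activity scaled between DMSO wells and cell-free media wells, with curves fitted and assigned curve classes.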
HT1080-NT tox = kills 2HG-producing HT-1080-NT fibrosarcoma cells; HT-1080-NT fibrosarcoma viability, CellTiter-Glo ATP luminescence, 48 h; Potency, µM (series often up to 46.1 µM), without a hit: at the highest dose activity, negative = less viability, hits mostly cytotoxic; 360,000 compounds, 1.6% hits;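 note: NT is the 2HG producing partner of a matched IDH1 knockdown line; potency is the fitted concentration of half-maximal effect; 0% = DMSO-treated cells and -100% = media-only wells without cells; nearly all actives have a fitted effect of over 55% in size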
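Compounds were tested in concentration-response format on HT-1080-NT cells for 48 hours at 37 degrees C. Cell viability came from CellTiter-Glo luminescence; curves were classified by r2, response magnitude and activity.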
DT40 TDP1 no CPT = qHTS for Inhibitors of human tyrosyl-DNA phosphodiesterase 1 (TDP1): qHTS in cells in absence of CPT. DT40 Tdp1-/- hTDP1 cells, no CPT, ATP luminescence, 48 h. Potency, µM (top dose mostly 46.2 µM), for the others: at the highest dose activity change, negative = growth inhibition, usual class: inhibitors. 420,000 compounds, 15% hits. AID 686978, 2013; note: potency is the fitted concentration of half-maximal effect; nearly all actives have a fitted effect of over 55% in size
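Growth kinetics read by CellTiter-Glo luminescence after ≥48 hr at 37 °C. Cells: DT40 Tdp1-/- stably carrying human TDP1, 400 per well, compound exposure in the absence of CPT (DMSO vehicle).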
IL-1B inflam inh = blocks inflammasome-driven IL-1 beta release; THP-1 LPS/ATP IL-1B secretion, AlphaLISA, 16 h; active compounds read low; activity change, % at 57.5 µM; 360,000 compounds, 4.7% hits; in the data active = activity change below about -50%; inconclusive = mostly about -30% to -49%
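Secreted IL-1B measured by AlphaLISA bead assay after 16 h compound exposure of THP-1 cells; compounds (final up to 57.5 uM) added 1 h before LPS (250 ng/mL) and ATP (1.25 mM) stimulation; lower signal means less secretion.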
Starred values were filed as active, the others as inactive; u = inconclusive; x = no result shown. Unless noted, calls come from the whole dose curve; as a rule, active = well fitted curve in the direction sought with a large enough effect; inconclusive = small, poorly fitted or top-dose-only effect, or another doubt; inactive = no such curve, though single readings can be large; an effect the other way counts as inactive or inconclusive. Unless noted, % is set by controls: 0 for no effect and ±100 for the full control effect.

SMILES	TDP1 cell CPT	HT1080 IDH1KD tx	HT1080-NT tox	DT40 TDP1 no CPT	IL-1B inflam inh
Cc1cccc(C)c1N=Cc1c(O)n(-c2nccs2)c(=O)c2ccccc12	15µM*	1%	-5%	21µM*	-50*
CC(C)Nc1nc(-c2ccccc2CO)c2sccc2n1	u	0%	0%	-16%	-17
Cc1cccc(C(O)c2cnc(C)n2Cc2ccccc2)c1 (stereo unspecified)	u	-21%	-2%	18µM*	19
O=C(Cn1cnc2ccccc21)Nc1cccc(S(=O)(=O)N2CCCC2)c1	5.8µM*	-16%	-6%	4.1µM*	-13
CCc1nc2ccc(C(=O)Nc3ccc(C(N)=O)cc3)cn2c1N(CCC(C)C)CCN(C)C	-1%	-22%	-19%	-4%	-2
Fc1cccc(Cc2c(-c3cccc(Br)c3)nc3ccc(Cl)cn23)c1	u	-25%	-13%	u	32
COC(=O)c1c(NC(=O)c2ccccc2N(C)S(=O)(=O)c2ccccc2)sc2c1CCCC2	16µM*	u	u	15µM*	20
Cc1cc(F)ccc1NC(=O)CN(C)S(=O)(=O)c1ccc(C(=O)N2CCOCC2)s1	u	x	x	-26%	x
CCOc1cc(C(=O)N2CCN(c3ccccn3)CC2)cc(OCC)c1OCC	-24%	-1%	-1%	-8%	4
COc1cccc(OC)c1C(=O)OCc1c(-c2ccccc2)ncc2ccccc12	21µM*	-1%	-2%	18µM*	-7
Cc1ccc(-n2ncc3c(SCc4cccc(C)c4)ncnc32)cc1	-24%	u	u	-29%	15
CC1(C)CC2(CC(c3ccc(F)cc3)c3ccc(O)cc3O2)NC(=S)N1 (stereo unspecified)	u	-1%	-3%	u	-2
Cc1ccc(CNC(=O)c2ccc(N3CCCC3)c(NC(=O)Nc3ccc(C)cc3)c2)cc1	15µM*	x	x	23µM*	x
CCOC(=O)c1sc2nccc(N(C)C)c2c1N=CNOCc1c(F)cccc1Cl	u	-24%	-25%	23µM*	-3
COc1ccc(Cl)cc1NC(=O)CN(C)C(=O)c1ccc2c(c1)CC(c1ccccc1)OC2=O (stereo unspecified)	15µM*	-3%	0%	16µM*	-3
COc1ccccc1NS(=O)(=O)c1ccc(C(=O)N2CCN(c3ccccc3)CC2)cc1	u	-9%	-1%	u	-7
Cc1cc(C)c(NC(=O)CNC(=O)COC(=O)Cc2cccs2)c(C)c1	-2%	1%	-1%	-11%	-7
COc1ccc(CNc2ncnc3c2[nH]c2ccccc23)cc1	10µM*	21µM*	16µM*	5.8µM*	-108*
Cc1onc(-c2c(F)cccc2Cl)c1C(=O)OCn1nnc2ccccc2c1=O	u	-21%	-2%	23µM*	52
CC1(c2nnc(Cc3ccccc3)o2)CC(c2ccc(F)cc2)=NO1 (stereo unspecified)	-5%	15%	2%	-23%	5
Cc1cccc(C(=O)NC(=S)Nc2ccc(N3CCOCC3)cc2)c1	u	11%	3%	u	-7
COCCCNC(=S)N1CCN(c2ccc([N+](=O)[O-])cc2)CC1	16µM*	0%	10%	8.2µM*	0
CC1CN(C(=S)NC(=O)c2ccc([N+](=O)[O-])cc2)CC(C)O1 (stereo unspecified)	6%	7%	6%	1%	25
CCOCCCN1C(=O)c2[nH]nc(-c3ccccc3O)c2C1c1ccc(CC)cc1 (stereo unspecified)	21µM*	x	x	16µM*	x
Cc1cccc(-n2c(SCc3cc(=O)n4ccsc4n3)nc3ccccc32)c1	13µM*	-14%	-22%	16µM*	-2
SMILES	TDP1 cell CPT	HT1080 IDH1KD tx	HT1080-NT tox	DT40 TDP1 no CPT	IL-1B inflam inh
Cc1nn(Cc2ccc(C(=O)N3CCCC3)o2)c(C)c1[N+](=O)[O-]	-16%	1%	-4%	18%	45
O=C(Nc1ccc2c(c1)CCCN2C(=O)c1cccs1)c1c(F)cccc1F	u	-24%	-25%	u	-27
Cc1cccc(NC(=S)NC(C)CCc2ccccc2)c1 (stereo unspecified)	u	0%	-10%	u	-96*
CN(C)S(=O)(=O)c1ccc(-c2cn3ccccc3n2)cc1	-29%	u	u	u	8
O=C(CSc1nc(=O)n(CCN2CCOCC2)c2c1CCC2)Nc1ccc(OC(F)(F)F)cc1	13%	-14%	u	-25%	-75*
COc1cccc(NC(=O)Cc2nc(-c3ccccc3)sc2-c2ccc(C)cc2)c1	u	9%	12%	16µM*	3
CN(c1ccccc1C(=O)Nc1ccc(F)c(Cl)c1)S(C)(=O)=O	7%	4%	20%	-7%	-1
Cc1ncc(CO)c(CNc2ccc(Oc3ccccc3)cc2)c1O	13µM*	u	-19%	6.5µM*	4
COc1ccc(NC(=O)c2c(-c3ccccc3)c(-c3ccccc3)nn(C)c2=O)c(OC)c1	16µM*	x	x	u	x
CCS(=O)(=O)c1ccccc1C(=O)Nc1ccc(-c2nc3ccccc3s2)cc1	u	x	x	15µM*	x
CCCCc1nn2c(=O)cc(COC(=O)c3cccc(NC(=O)c4cccs4)c3)nc2s1	-7%	x	x	-25%	x
CC(O)(c1cccc(F)c1)c1nc(-c2ccc(S(C)(=O)=O)cc2)cs1 (stereo unspecified)	16µM*	-21%	-9%	13µM*	7
Nc1nc(Cl)cc(Sc2ccc3ccccc3c2)n1	15µM*	16µM*	u	23µM*	-5
Cc1cc(C)c(NC(=O)Cn2c(=O)n(-c3cccc(C(F)(F)F)c3)c(=O)c3c(C)c(C)sc32)c(C)c1	-17%	x	x	-5%	x
COC(=O)c1c(NC(=O)C(C)(C)C)sc2c1CCN(Cc1ccccc1)C2	16µM*	-8%	0%	u	-17
CC(OC(=O)c1cnc2ccccc2n1)c1ccccc1Cl (stereo unspecified)	-4%	0%	8%	-7%	1
CCOc1ccc(N(C(C)C(=O)Nc2cccnc2)S(C)(=O)=O)cc1 (stereo unspecified)	11%	4%	6%	20%	46
O=[N+]([O-])c1ccc2c(c1)C=C/C2=C/c1ccccc1	13µM*	x	x	18µM*	x
CC(NC(=O)CN(C)CC(=O)Nc1ccc(Cl)cc1)c1ccc(F)cc1 (stereo unspecified)	u	-17%	-4%	18µM*	u
CCN(CC)C(=O)COc1ccc(/C(C)=N/NC(=O)c2ccccc2-n2cccc2)cc1	-15%	-1%	7%	u	-2
Cc1nn(C)c(C)c1CN(Cc1nc(CCC(C)C)no1)C(C)C	2.3µM*	u	-13%	0.58µM*	-6
COc1ccc(C(=O)N/C(=C/c2ccc(Cl)cc2)C(=O)Nc2ccc(C(=O)O)cc2)cc1	16%	8%	6%	7%	-4
COc1cc(C(=O)NNC(=O)CNC(=O)c2ccc(Br)o2)cc(OC)c1OC	4%	0%	1%	5%	6
